According to PubChem BioAssay (NCI):
The panel holds about 79,000 compounds, 15% with a hit somewhere; the sample as a whole holds those more often. Calls of active or inactive are those of the source. Rule as the data show it: active = growth inhibition above about 70%; inactive = the rest.

Assay: NCI Yeast Anticancer Drug Screen. Data for the rad14 strain (AID 159);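 also: 0% = growth of vehicle-treated control cultures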
Details: S. cerevisiae rad14 strain growth inhibition, hits give high values
Experimental: Growth inhibition of yeast strains with defined genetic alterations is measured as a screen for potential anti-cancer activity. Selected strains with alterations in DNA damage repair or cell cycle control were exposed to compounds and growth inhibition was measured relative to vehicle treated controls. The strain used in this assay is rad14

Measured: growth inhibition

C[Si](C)(C)CNC(=O)OCc1ccccc1
inactive: at 1.2 µM -1% | at 3.7 µM -1% | at 11.0 µM 0% | at 33.0 µM 0% | at 100.0 µM 6%

COc1cc(C2c3cc4c(cc3OC(Nc3ccccc3)C2C)OCO4)cc(OC)c1O (stereo not given)
inactive: at 1.2 µM 1% | at 3.7 µM 1% | at 11.0 µM 4% | at 33.0 µM 5% | at 100.0 µM 51%

CC(O)C(O)C(O)C(/C=N\Nc1ccccc1)=N/Nc1ccccc1 (stereo not given)
active: at 100.0 µM 99%
inactive: at 1.2 µM -2% | at 3.7 µM -1% | at 11.0 µM 4% | at 33.0 µM 21%

NC(N)=N/N=C\c1c2ccccc2cc2ccccc12
active: at 100.0 µM 95%
inactive: at 1.2 µM -50% | at 3.7 µM -41% | at 11.0 µM -45% | at 33.0 µM 9%

CC1OCC2OC(C)OC(C3C4=C(CC(C)(C)CC4=O)OC4=C3C(=O)CC(C)(C)C4)C2O1 (stereo not given)
inactive: at 1.2 µM -1% | at 3.7 µM -1% | at 11.0 µM 5% | at 33.0 µM 18% | at 100.0 µM 41%

O=C(COC(=O)c1cc(O)c(O)c(O)c1)c1ccc(-c2ccccc2)cc1
inactive: at 1.2 µM 1% | at 3.7 µM 1% | at 11.0 µM 9% | at 33.0 µM 44%
active: at 100.0 µM 95%

Cc1ccc(NC(=O)/C(Cl)=C(\Cl)C(=O)O)cc1C
active: at 33.0 µM 99% | at 100.0 µM 99%
inactive: at 1.2 µM 3% | at 3.7 µM 6% | at 11.0 µM 26%

Cc1nc(-[n+]2nc(-c3ccncc3)nn2-c2ccccc2)sc1C
inactive: at 1.2 µM -2% | at 3.7 µM -3% | at 11.0 µM -7% | at 33.0 µM 8% | at 100.0 µM 1%
